Bioassay records as filed in PubChem BioAssay.
A selection: hits, their analogues and other compounds. The true share with any hit is near 6.3%.
tim10-1 inh: inhibits growth of tim10-1 mutant yeast. S. cerevisiae tim10-1 ts strain growth, BacTiter-Glo, 24 h. inhibition, % at 20 µM. 330,000 compounds, 2.2% hits. AID 463190;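 active means inhibition of at least 40%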;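 further: mutant grown at 25 °C; 0% = DMSO wells with yeast and 100% = wells holding no yeast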
tim23-1 inh: growth inhibitors of tim23-1 mutant yeast. S. cerevisiae tim23-1 growth, BacTiter-Glo luminescence, 24 h. inhibition, % at 20 µM. 330,000 compounds, 1.3% hits. AID 463212;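 active means growth inhibition of the mutant yeast at or above 50%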;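 further: temperature-sensitive mutant grown at 25 °C; plate controls were DMSO-treated mutant yeast for no effect and medium wells lacking yeast for full effect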
Mdm2-MdmX inh: inhibitors of human Mdm2/MdmX interaction; O15151+Q00987; SaOS-2 split-luciferase Mdm2/MdmX complementation, luminescence; inhibition, % at 8 µM; 330,000 compounds, 3% hits; AID 485346;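 active means inhibition of at least 50% at 8 µM in the primary screen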
TIM10 inh: growth inhibitors of TIM10 yeast strain; inhibition, % at 10 µM; AID 463195; 330,000 compounds, 1.4% hits; S. cerevisiae TIM10 strain growth, BacTiter-Glo luminescence, 24 h;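 active means inhibition of 40% or more at the single tested concentration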;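 further: wild-type TIM10 isogenic control strain grown at permissive 25 °C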
MPTP block: inhibitors of mitochondrial permeability transition pore; isolated mouse mitochondria, Ca2+ swelling absorbance, 30 min; inhibition, % at 10 µM; 360,000 compounds, 1.4% hits;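 active means inhibition of 50% or more, scaled per plate between neutral and stimulator controls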;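 further: 0% = DMSO wells given calcium and 100% = 1 mM EGTA wells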
tim10-1 confirm: tim10-1 yeast growth inhibition, confirmed; shares compounds with tim10-1 inh; S. cerevisiae tim10-1 ts strain growth, BacTiter-Glo, 24 h; inhibition, % at 20 µM; 7,400 compounds, 56% hits;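 active means inhibition of yeast growth at or above a set limit in either of two repeat tests at 20 µM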;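 further: tim10-1 mutant grown at permissive 25 °C to find synthetic lethal compounds; 0% = DMSO yeast wells and 100% = medium wells without yeast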
tim10 confirm: TIM10 yeast growth inhibition, confirmed; shares compounds with TIM10 inh; 4,600 compounds, 63% hits; inhibition, % at 10 µM; S. cerevisiae tim10 strain growth, BacTiter-Glo luminescence, 24 h; AID 463215;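 active means inhibition of yeast growth at or above a set limit in either of two replicates at 10 µM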;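 further: this counterscreen used the strain with wild-type TIM10; 0% = yeast with DMSO and 100% = medium wells lacking yeast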
tim23-1 confirm: tim23-1 yeast growth inhibition, confirmed. shares compounds with tim23-1 inh. S. cerevisiae tim23-1 growth, BacTiter-Glo luminescence, 24 h. inhibition, % at 20 µM. 4,400 compounds, 83% hits. AID 463218;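 active means inhibition above about 39% in either of two replicate wells at 20 µM, limit read from the data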;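 further: temperature-sensitive tim23-1 mutant grown at 25 °C; 0% = DMSO wells with yeast and 100% = medium wells without yeast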
* hit, by the source's call; . = no result given.

SMILES	tim10-1 inh	tim23-1 inh	Mdm2-MdmX inh	TIM10 inh	MPTP block	tim10-1 confirm	tim10 confirm	tim23-1 confirm
O=C(NC(=S)NNC(=O)c1ccccc1[N+](=O)[O-])c1ccccc1	41.2*	50.0*	2.7	50.9*	-13.5	52.3*	56.0*	52.8*
COc1ccc(C(=O)C2CCN(S(=O)(=O)c3ccc4c(c3)OCCO4)CC2)cc1	56.3*	59.5*	-13.6	67.9*	1.8	56.5*	60.7*	45.9*
NC(=O)c1cc(Cc2ccccc2)sc1NC(=O)c1ccco1	49.9*	59.7*	-131.7	40.4*	-1.9	48.3*	28.5	73.1*
O=S(=O)(c1cccc(-c2nc3ccccc3s2)c1)N1CCOCC1	40.6*	52.5*	-5.3	43.1*	1.9	39.7*	30.3*	40.4*
O=C(NC(=S)Nc1ccc(N2CCCCC2)cc1)c1cccs1	43.6*	51.1*	-54.0	54.6*	1.7	13.6	27.4	50.0*
NS(=O)(=O)c1ccc(NC(=O)COC(=O)COc2ccc3ccccc3c2)cc1	12.1	-4.9	9.2	-9.9	1.6	.	.	.
O=C1c2cccc3cc([N+](=O)[O-])cc(c23)C(=O)N1CC1CCCO1 (stereo unspecified)	40.7*	51.8*	39.7	15.2	3.1	23.4	.	44.3*
CC(=O)c1cccc(NC(=S)N2CCC(Cc3ccccc3)CC2)c1	14.4	36.1	14.9	3.9	-1.3	.	.	.
O=C(Nc1nc2c(s1)CCc1ccccc1-2)c1ccco1	54.9*	58.0*	9.7	41.1*	2.5	49.2*	47.3*	61.3*
CC1(C)OCC(CNC(=O)c2[nH]c(C(F)(F)F)nc2-c2ccccc2)O1 (stereo unspecified)	.	.	.	.	-1.2	.	.	.
CCN1C(=O)[C@H]2[C@@H](c3ccc(C)cc3)N[C@]3(CCCN(Cc4ccc(F)cc4)C3=O)[C@H]2C1=O	.	.	.	.	0.4	.	.	.
CCCCn1nc(C(=O)NC2CCCCC2)c2ccccc2c1=O	.	.	.	.	-1.8	.	.	.
COc1ccc2nc3oc(C(=O)N4CC(C)CC(C)C4)cc3cc2c1 (stereo unspecified)	59.3*	53.8*	19.9	14.7	0.3	4.8	.	41.1*
CCCCNC(=O)c1sc2ncnc(N3CCc4ccccc4C3)c2c1C	47.5*	54.8*	17.6	43.2*	1.6	34.8*	36.2*	51.1*
COc1cccc(-n2c(C)nc3c(cnn3-c3ccc(Cl)cc3)c2=O)c1	17.3	8.5	7.6	12.3	17.5	.	.	.
Cc1cccc(/C=N/NC(=O)c2ccc3c(c2)OCCO3)c1O	49.7*	62.6*	14.5	65.2*	1.3	45.8*	68.3*	75.9*
Cc1cc(C)nc(/N=c2/ssnc2Cl)c1	81.0*	91.4*	33.7	77.1*	-0.7	82.5*	94.7*	67.9*
O=C(c1ccccc1)N1CCN(c2ncccn2)CC1	-8.4	4.7	14.0	4.7	-0.2	.	.	.
CCOCC(=O)Nc1nc2ccccc2s1	-23.0	25.4	-38.6	-3.5	-0.3	.	.	.
O=C1/C(=C\c2ccncc2)CCc2ccccc21	64.7*	72.3*	29.3	59.8*	-1.2	61.8*	62.0*	39.0
CC(C)Sc1nc(N)nc(-c2cccs2)c1C#N	48.1*	64.5*	-46.0	24.0	0.9	28.5	.	18.6
Cc1ccccc1S(=O)(=O)NC(=O)C1(C)CCN1C(=O)C1CCCCC1 (stereo unspecified)	.	.	.	.	-1.2	.	.	.
COCCn1c(SCC(=O)NCCCN2CCCC2=O)nc2sc3c(c2c1=O)CCCC3	.	.	.	.	-0.8	.	.	.
COc1cc(NC(=NS(=O)(=O)c2ccccc2)c2ccccc2)ncn1	.	.	.	.	2.1	.	.	.
COCc1[nH]nc2c1C(c1ccsc1)C(C#N)=C(N)O2 (stereo unspecified)	21.9	14.6	27.7	13.4	0.7	.	.	.
SMILES	tim10-1 inh	tim23-1 inh	Mdm2-MdmX inh	TIM10 inh	MPTP block	tim10-1 confirm	tim10 confirm	tim23-1 confirm
Cc1cc(C(=O)COc2ccc(Br)cc2F)c(C)n1CC1CCCO1 (stereo unspecified)	.	.	.	.	-0.2	.	.	.
COc1ccc(S(=O)(=O)N2CCOCC2)cc1NC(=O)C1CCCCN1S(=O)(=O)c1ccccc1 (stereo unspecified)	.	.	.	.	0.8	.	.	.
C/C(=N\NC(=O)c1ccoc1C)c1ccccc1	3.0	12.7	-61.2	-3.0	1.9	.	.	.
CC1(C(=O)NS(=O)(=O)c2ccc(Cl)s2)CCN1C(=O)Cc1ccc(-c2ccccc2)cc1 (stereo unspecified)	.	.	.	.	1.9	.	.	.
Clc1ccc(N2O[C@H]3C=C[C@@H]2C3)nc1	.	.	.	.	1.1	.	.	.
Cc1ccc(-c2nnc(N3CCN(C(=O)c4ccco4)CC3)c3ccccc23)cc1	61.1*	70.5*	35.2	53.1*	6.2	50.2*	-12.4	62.8*
CC(C)(C)C(=O)Nc1ccc(C(=O)OC2CCCCC2)cc1	41.3*	50.2*	-65.3	38.5	1.5	27.5	.	42.5*
O=C(C[C@H]1C[C@H](C(=O)N2CCCCC2)[C@@]2(CCc3ccccc3)c3[nH]c4ccc(Cl)cc4c3CCN2C1=O)NCCc1ccccn1	22.0	40.0	25.8	2.1	-0.8	.	.	.
COc1cccc(C(=O)N2CCC[C@H]2C(=O)N2CCC[C@H]2C(=O)N(C)Cc2ccccc2)c1	.	.	.	.	-1.0	.	.	.
COC(=O)c1ccc(/C=C(\C#N)C(=O)NC(C)c2ccccc2)cc1 (stereo unspecified)	64.3*	66.5*	29.9	61.3*	3.3	62.2*	57.5*	58.0*
COc1ccc(-c2cc(C(=O)N(C)Cc3cccc(OC)c3OC)c3ccccc3n2)cc1OC	53.1*	69.9*	48.7	50.1*	-1.0	64.2*	50.4*	93.8*
O=C1C2C3C=CC(O3)C2C(=O)N1N=Cc1ccc2c(c1)OCO2 (stereo unspecified)	.	.	.	.	-1.8	.	.	.
COc1ccc(/C(N)=N/OC(=O)CCC2CCCC2)cc1	60.3*	65.1*	-1.3	53.8*	-0.1	56.2*	53.2*	66.8*
COc1ccccc1C(=O)NCCC(=O)Nc1cccc(S(=O)(=O)N2CCCC2)c1	-0.2	-6.5	27.5	5.1	0.6	.	.	.
O=C(N/N=C/c1ccc2nccnc2c1)c1ccccc1O	20.9	-2.9	-0.2	-0.3	.	.	.	.
CCOC(=O)N/N=C\c1ccc([N+](=O)[O-])s1	53.4*	87.5*	28.0	32.4	0.4	38.3*	.	66.2*
COc1c(C)cc(C(O)c2ncc(-c3ccccc3C)[nH]2)cc1C (stereo unspecified)	.	.	.	.	0.0	.	.	.
COc1ccccc1NC(=O)Cn1nnc(-c2ccccc2NC(=O)c2ccco2)n1	-38.9	-29.1	43.9	-26.5	-1.2	.	.	.
Cc1nn2c(-c3ccncc3)nnc2c2ccccc12	56.8*	51.6*	0.2	76.0*	-2.6	65.1*	74.5*	42.6*
COc1ccc(C(NC(=O)C2CCN(C/C=C/c3ccc(OC(C)=O)c(OC)c3)CC2)c2ccccn2)cc1 (stereo unspecified)	.	.	.	.	0.9	.	.	.
COC(=O)c1ccccc1NC(=S)NC(=O)c1ccccc1	14.2	34.3	13.2	37.2	-5.6	.	.	.
O=C(O)COc1ccc(Cl)cc1C1CCCCC1	.	.	.	.	-0.4	.	.	.
COc1ccc(NC(=O)CSc2nnc3n2CCCCC3)cc1OC	.	.	.	.	-3.0	.	.	.
Cc1cccc(C)c1NC(=O)c1cccc2c1C(=O)N(C1CCCCC1)C2	56.0*	54.8*	22.7	18.4	-2.4	10.8	.	37.6
